Sfp PPTase inh – Sfp phosphopantetheinyl transferase inhibition | Q9F4F7 | Biochemical Sfp PPTase activity, qHTS | Potency, µM, inactives show largest response in the series, negative = inhibition, hits mostly inhibitors | 310,000 compounds, 3.5% hits | AID 1490;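 also: the enzyme is Sfp with the accession as filed and its product quenches rhodamine fluorescence; potency is read from the fitted curve at half-maximal effect; 0% = enzyme reaction without inhibitor and -100% = no enzyme wells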
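Reaction rates are the 30-min fluorescence difference (ex 525, em 598 nm) in wells containing 15 nM Sfp, 5 uM rhodamine-CoA and 12.5 uM BHQ-2-YbbR at pH 7.6 with 10 mM MgCl2.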
FBPA coupling cs – inhibits coupling enzyme system, counter-screen for aldolase hits | coupling enzyme system counterscreen, AmpLite Red fluorescence | activity change, negative = inhibition, % at 58.2 µM, hits read low | 290,000 compounds, 0.67% hits; in the data active = activity change below about -30%
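Compounds tested against the coupling enzymes alone at 57.5 uM final; readout was AmpLite Red fluorescence (525/598 nm) after 20 min at RT.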
Tau ThT inhib – inhibitors of human tau fibril formation, thioflavin T binding. recombinant tau K18 P301L, heparin-induced fibrillization, ThT fluorescence. Potency, µM (top dose mostly 57.4 µM), for the others: top-dose activity, negative = inhibition, usual class: inhibitors. 270,000 compounds, 2.1% hits. AID 1460; also: potency is read from the fitted curve at half-maximal effect; nearly all actives have a fitted effect of over 55% in size
Target sequence (P10636 561-689 P618L limits assumed): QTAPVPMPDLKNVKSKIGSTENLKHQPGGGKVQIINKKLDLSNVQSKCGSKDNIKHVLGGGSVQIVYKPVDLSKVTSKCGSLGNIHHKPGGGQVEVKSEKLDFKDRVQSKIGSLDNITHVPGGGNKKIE
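K18 P301L tau (15 uM + 0.24 uM Alexa 594-tagged), heparin 20 uM, NaOAc pH 7, 6 h 37 C; ThT 30 uM, 1 h RT, ex 450/em 510 nm.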
Tau FP inhib – tau fibrillization inhibition (FP); Potency, µM (top dose mostly 57.7 µM), for the others: top-dose activity, negative = inhibition, usual class: inhibitors; P10636; AID 1468; 280,000 compounds, 0.39% hits; K18 P301L tau heparin fibrillization, Alexa594 FP, 6 h; also: potency is read from the fitted curve at half-maximal effect; nearly all actives have a fitted effect of over 55% in size
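Compound effects on tau fibrillization are measured by Alexa 594 fluorescence polarization (ex 555, em 632 nm). K18 P301L tau is used at 15 uM with 0.24 uM labeled tracer, and 20 uM heparin induces aggregation over 6 hr at 37 C.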
Tau fluor cs – counter-screen for tau fibril formation inhibitors; tau K18 P301L Alexa594 fluorescence, heparin fibrillization; Potency, µM (titrated, usually from 57.7 µM), inactives show top-dose activity change, negative = decrease; 280,000 compounds, 0.93% hits; AID 1463; also: potency is read from the fitted curve at half-maximal effect; nearly all actives have a fitted effect of over 55% in size
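Human tau K18 P301L (15 uM unlabeled, 0.24 uM Alexa 594-labeled) in 100 mM sodium acetate pH 7 with 20 uM heparin, 6 hr at 37 C. ThT 30 uM added, 1 hr ambient; Alexa 594 FP and total fluorescence read at 555/632 nm.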
Active calls of the source: *; [ ] = another dose, or the depositor's remark. The list is not random: actives were taken first. Their share in the collection is about 5.2%. Unless noted, calls follow the shape of the dose curve; as a rule, active = well fitted curve in the direction sought with a large enough effect; inconclusive = small, poorly fitted or top-dose-only effect, or another doubt; inactive = no such curve, though single readings can be large; an effect the other way counts as inactive or inconclusive. Unless noted, % is scaled to controls: 0 for no effect and ±100 for the full control effect.

What do the screens show for `COc1c(O)cc2oc3cc(O)c(CC=C(C)C)c(O)c3c(=O)c2c1CC=C(C)C`?
Sfp PPTase inh: 2.6%; FBPA coupling cs: -4.7; Tau ThT inhib: inconclusive; Tau FP inhib: 2.82µM*; Tau fluor cs: 2.82µM*[quencher]

Results for Cn1cccc1CC(=O)N/N=C/C(Cl)=C/c1ccccc1 ?
Sfp PPTase inh: 5.3%; FBPA coupling cs: 0.4; Tau ThT inhib: inconclusive; Tau FP inhib: -3.0%; Tau fluor cs: -29.9%

What do the screens show for `COc1ccc(/C=C2\CCc3ccccc3C2=O)cc1Cn1nc(C)cc1C`?
Sfp PPTase inh: 20µM*; FBPA coupling cs: -4.1; Tau ThT inhib: inconclusive; Tau FP inhib: 6.4%; Tau fluor cs: -10.2%

How did COC(=O)c1ccc(NC(=O)CSc2ccc(-c3sc(-c4ccccc4)nc3C)nn2)cc1 do in these assays?
Tau ThT inhib: inconclusive; Tau FP inhib: -21.3%; Tau fluor cs: inconclusive

How did COc1cc2cc3c(N)c(C(=O)NCc4ccco4)sc3nc2cc1OC do in these assays?
Sfp PPTase inh: -14.8%; FBPA coupling cs: 0.6; Tau ThT inhib: 14.1µM*; Tau FP inhib: -4.5%; Tau fluor cs: inconclusive

How did CCOc1ccc(N2C(=O)CC(Sc3n[nH]c(-c4ccccc4)n3)C2=O)cc1 (stereo not drawn) do in these assays?
Sfp PPTase inh: inconclusive; FBPA coupling cs: -0.4; Tau ThT inhib: inconclusive; Tau FP inhib: -0.4%; Tau fluor cs: 0.7%

What do the screens show for `Cc1ccc(/C=C2\NC(=S)NC2=O)cc1[N+](=O)[O-]`?
Sfp PPTase inh: 2.0%; FBPA coupling cs: 1.0; Tau ThT inhib: inconclusive; Tau FP inhib: -0.5%; Tau fluor cs: -9.7%

How did CNC(=S)N(CCc1c(C)[nH]c2ccc(Cl)cc12)Cc1cccs1 do in these assays?
Sfp PPTase inh: 15.5%; FBPA coupling cs: -0.1; Tau ThT inhib: -11.9%; Tau FP inhib: inconclusive; Tau fluor cs: 15.8µM*[quencher]

What do the screens show for `O=C(COC(=O)CCc1c[nH]c2ccccc12)NC(c1ccccc1)c1ccccc1`?
Sfp PPTase inh: 5.4%; FBPA coupling cs: -2.2; Tau ThT inhib: -9.2%; Tau FP inhib: inconclusive; Tau fluor cs: 14.1µM*[quencher]

What do the screens show for `CCOc1cc(N2CCOCC2)c(OCC)cc1NC(=O)c1ccc2ccccc2n1`?
Sfp PPTase inh: inconclusive; FBPA coupling cs: -9.2; Tau ThT inhib: 25.1µM*; Tau FP inhib: 12.1%; Tau fluor cs: inconclusive

How did CCc1ccccc1NC(=O)C1CCCN(S(=O)(=O)c2ccc3[nH]c(=O)ccc3c2)C1 (stereo not drawn) do in these assays?
Tau ThT inhib: -10.4%; Tau FP inhib: 5.6%; Tau fluor cs: -15.9%

How did COC(=O)c1cnn(C(=O)c2cc(OC)ccc2Br)c1N do in these assays?
Sfp PPTase inh: 6.7%; FBPA coupling cs: 3.3; Tau ThT inhib: -7.0%; Tau FP inhib: 0.7%; Tau fluor cs: 4.9%

What do the screens show for `COCCNc1nc(-c2ccc(N(C)C)cc2)nc2ccccc12`?
Sfp PPTase inh: inconclusive; FBPA coupling cs: -7.1; Tau ThT inhib: inconclusive; Tau FP inhib: 4.9%; Tau fluor cs: inconclusive

Results for COc1ccc(Nc2nc(-c3cc4cccc(OC)c4oc3=O)cs2)cc1 ?
Sfp PPTase inh: inconclusive; FBPA coupling cs: -0.1; Tau ThT inhib: inconclusive; Tau FP inhib: 11.1%; Tau fluor cs: inconclusive

Results for CC(C)(C)c1ccc(NC(=O)COC(=O)c2ccc(NS(=O)(=O)c3ccc(F)c(F)c3)cc2)cc1 ?
Sfp PPTase inh: 40.3%; FBPA coupling cs: -1.0; Tau ThT inhib: 2.7%; Tau FP inhib: 28.2µM*; Tau fluor cs: inconclusive

What do the screens show for `CC(=O)N1CCCC1c1nc2ccccc2n1Cc1cc(C)ccc1C` (stereo not drawn)?
Tau ThT inhib: -1.0%; Tau FP inhib: 7.5%; Tau fluor cs: 6.8%

How did COc1ccc(-c2nn[nH]n2)cc1OC do in these assays?
Sfp PPTase inh: 11.8%; FBPA coupling cs: 0.3; Tau ThT inhib: -7.0%; Tau FP inhib: -3.6%; Tau fluor cs: -5.0%

Results for Cc1cccc(-c2cc3nc4c(c(NCc5ccco5)n3n2)CCCC4)c1 ?
Sfp PPTase inh: 50.1µM*; FBPA coupling cs: -0.5; Tau ThT inhib: inconclusive; Tau FP inhib: -5.6%; Tau fluor cs: -27.5%

How did COc1cc([N+](=O)[O-])c2nccnc2c1 do in these assays?
Sfp PPTase inh: -3.6%; FBPA coupling cs: 1.3; Tau ThT inhib: -1.1%; Tau FP inhib: -0.6%; Tau fluor cs: -3.4%

Results for COc1ccc(NS(=O)(=O)c2ccc(Br)cc2)cn1 ?
Sfp PPTase inh: 7.7%; FBPA coupling cs: -0.6

Results for O=C(NC(=S)Nc1nc2ccc(F)cc2s1)c1ccco1 ?
Sfp PPTase inh: 56.2µM*; FBPA coupling cs: -0.7; Tau ThT inhib: 2.3%; Tau FP inhib: 9.1%; Tau fluor cs: 5.9%

What do the screens show for `CC(=O)[C@]1(O)Cc2c(O)c3c(c(O)c2[C@@H](O[C@H]2C[C@H](N)[C@H](O)[C@H](C)O2)C1)C(=O)c1ccccc1C3=O`?
Sfp PPTase inh: -21.2%; Tau ThT inhib: 3.55µM*; Tau FP inhib: inconclusive; Tau fluor cs: inconclusive

What do the screens show for `C/C(=N\NC(N)=S)c1ccc(-n2ccnc2)cc1`?
Sfp PPTase inh: 79.4µM*; FBPA coupling cs: 8.1; Tau ThT inhib: inconclusive; Tau FP inhib: -2.5%; Tau fluor cs: -0.1%

Results for O=C(NN1C(=O)c2ccccc2NC1c1ccc([N+](=O)[O-])o1)c1ccc([N+](=O)[O-])cc1 (stereo not drawn) ?
Sfp PPTase inh: 15.8%; FBPA coupling cs: -7.6; Tau ThT inhib: 3.16µM*; Tau FP inhib: inconclusive; Tau fluor cs: inconclusive

Results for O=C(CSc1nnc(-c2ccc(Cl)cc2)n1Cc1ccco1)c1cccs1 ?
Sfp PPTase inh: 22.4µM*; FBPA coupling cs: -0.9; Tau ThT inhib: inconclusive; Tau FP inhib: 12.7%; Tau fluor cs: -19.0%

What do the screens show for `S=c1[nH]ncn1/N=C/c1cccs1`?
Sfp PPTase inh: -24.2%; FBPA coupling cs: -3.2; Tau FP inhib: 1.5%; Tau fluor cs: -12.4%

Results for Cc1cccc(CNC(=O)c2cccc(NC(=O)N3CCSc4ncccc43)c2)c1 ?
Tau ThT inhib: 7.5%; Tau FP inhib: -0.1%; Tau fluor cs: 0.9%

What do the screens show for `CCOC(=O)c1cc(-c2ccccc2)n(CCC(=O)NCCc2ccccc2)c1C`?
Tau ThT inhib: -15.2%; Tau FP inhib: 2.7%; Tau fluor cs: -17.0%

How did O=C(/C=C/c1ccc2c(c1)OCO2)c1cccs1 do in these assays?
Sfp PPTase inh: 70.8µM*; FBPA coupling cs: -7.7; Tau ThT inhib: inconclusive; Tau FP inhib: 5.6%; Tau fluor cs: -3.8%

How did CCN(CC)c1cc(C)c2cc(NC(=O)/C=C/c3ccc(C)cc3)ccc2n1 do in these assays?
Tau ThT inhib: inconclusive; Tau FP inhib: 2.0%; Tau fluor cs: 15.8µM*[quencher]

Source: PubChem BioAssay (National Center for Advancing Translational Sciences (NCATS))
